In PubChem BioAssay AID2158 (National Center for Advancing Translational Sciences (NCATS), 2009) one finds Potency and activity change, negative = inhibition data, which are given here for 39 compounds.

“And” between values parts separate entries of the source, which are not always exact repeats. Equal values may be shown once. Records with an inconclusive call do not appear. The source made the active and inactive calls. The call rests on the fitted dose curve; in most records, active means well fitted inhibition curve with a large enough effect; inconclusive means small, poorly fitted or top-dose-only effect; inactive means no such curve, though single readings can be large or run the other way.
Potency means the concentration at half of the fitted maximal effect.

Cruzipain (Trypanosoma cruzi), sequence (P25779 123-467 limits assumed): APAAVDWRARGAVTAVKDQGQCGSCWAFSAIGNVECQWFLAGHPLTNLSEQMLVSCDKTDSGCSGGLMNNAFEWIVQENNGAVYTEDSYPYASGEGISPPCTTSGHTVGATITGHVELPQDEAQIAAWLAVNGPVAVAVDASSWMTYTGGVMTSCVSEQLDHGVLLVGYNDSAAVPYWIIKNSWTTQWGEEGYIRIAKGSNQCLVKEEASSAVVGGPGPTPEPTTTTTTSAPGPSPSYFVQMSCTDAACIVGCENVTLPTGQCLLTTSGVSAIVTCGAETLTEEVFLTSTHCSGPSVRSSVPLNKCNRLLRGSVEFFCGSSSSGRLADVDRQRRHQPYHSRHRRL

This test addresses Cruzipain (Trypanosoma cruzi) (UniProt P25779). Kind of test: Confirmation qHTS Assay for Inhibitors of Cruzain. Further: nearly all actives have a fitted effect of over 40% in size.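 On activity change, negative = inhibition: plate controls were uninhibited enzyme control for no effect and buffer wells lacking enzyme for full effect.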 As to conditions: purified cruzain, Z-FR-AMC fluorescence, 0.01% Triton. In a few lines: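 Purified cruzain, 1.5 nM, pre-incubated 15 min at room temperature with compound in 100 mM sodium acetate pH 5.5, 5 mM DTT, 0.01% Triton X-100. Then 2 uM Z-FR-AMC added; AMC fluorescence (ex 360/em 450 nm) increase over 60 s gave reaction progress.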
(In general: Quantitative high-throughput screening tests each substance at several concentrations.)
With `Cc1ccc(C(=O)NCC(=O)OCC(=O)c2ccc3ccccc3c2)cc1`, the Potency is 12.6 µM (active).

With `COc1cc(OC)c(-c2nn3c(-c4n[nH]c5c4CCC5)nnc3s2)cc1OC`, the activity change, negative = inhibition is -3.44% (inactive) and -1.31% (inactive). In the case of `Cc1cccc(OCCn2c(CCNC(=O)C3CCCCC3)nc3ccccc32)c1`, the Potency was 0.891 µM (active). As to `COc1cccc(CNC(=O)c2ccc3c(c2)N(Cc2ccc(F)cc2Cl)C(=O)c2ccccc2S3)c1`, the activity change, negative = inhibition was 2.24% (inactive). With `CCCN(CCC)c1nc(C#N)nc(N(CCC)CCC)n1`, the Potency was 3.55 µM (active). With `Cc1ccccc1OCC(=O)NCC(=O)OCC(=O)c1ccc(F)cc1`, the activity change, negative = inhibition was -14.6% (inactive). On the same count and under the same terms, for `O=C(NC(=S)Nc1nc(-c2cccc3ccccc23)cs1)c1cc2ccccc2o1` the value was -1.65% (inactive). Same read-out and setting: for `O=C(Cn1cc(CNCc2ccccc2)nn1)Nc1cc(C(F)(F)F)ccc1Cl` the value was 3.4% (inactive); for `O=C(NCCCc1nc2ccccc2n1CCCCOc1ccccc1)C1CCCCC1`, -23.8% (inactive). Consider `CCNc1nc(C#N)nc(N2CCCCC2)n1`, for which the Potency is 5.01 µM (active). Still for that read-out and setting: for `O=C(CNC(=O)C1CCCCC1)OCC(=O)c1cccc(Cl)c1` the value was 2.82 µM (active); for `CCCN(CCC)c1nc(N)nc(C#N)n1`, 2.51 µM (active).

For the compound `Cc1ccc2[nH]c(=O)c(CN(Cc3ccco3)Cc3nnnn3Cc3ccccc3)cc2c1`, the activity change, negative = inhibition was -13.8% (inactive).

Regarding `O=C(Nc1ccccc1)c1ccc(-n2nncc2-c2ccccc2)cc1`, the activity change, negative = inhibition was -11.6% (inactive).

Turning to `Cc1cccc(Cn2cc(/C=C(/C#N)C(=O)Nc3cccc(Cl)c3)c3ccccc32)c1`, the activity change, negative = inhibition was -2.85% (inactive). As for `NNC(=O)C(C(=O)OCc1ccccc1)c1ccccc1` (centres undefined), the activity change, negative = inhibition was -1.2% (inactive). With `N#Cc1nc(Nc2cccc(Cl)c2)nc(NC2CCCC2)n1`, the Potency is 0.0794 µM (active). The same measure, in the same setting: in the case of `N#Cc1ccc(NC(=O)COC(=O)CNC(=O)C2CCCCC2)cc1` it was 14.1 µM (active); in that of `COc1ccccc1OCCn1c(CCNC(=O)C2CCCCC2)nc2ccccc21`, 1.41 µM (active). For `Cc1ccccc1OCCCCn1c(CCNC(=O)C2CCCCC2)nc2ccccc21`, the Potency was 0.562 µM (active). In the case of `CN(c1ccccc1)c1nc(C#N)nc(N2CCOCC2)n1`, the Potency is 1.26 µM (active).

For `O=C(NCc1nnc(-c2cc3ccccc3[nH]2)o1)c1ccccc1`, the activity change, negative = inhibition was -2.11% (inactive). `O=C(COC(=O)CNC(=O)c1ccccc1Cl)Nc1ccccc1Cl`: the Potency is 3.55 µM (active). For `O=C(CNC(=O)C(c1ccccc1)c1ccccc1)OCC(=O)c1cccc2ccccc12`, the activity change, negative = inhibition was 17.8% (inactive). Still for that read-out and setting: in the case of `O=C(COC(=O)CNS(=O)(=O)c1ccc(F)c(F)c1F)Nc1ccc(OC(F)F)cc1` it was -11.4% (inactive). Take `COc1ccc(NC(=O)C(OC(=O)CNC(=O)c2ccccc2)c2ccccc2)c(C)c1` (centres undefined): the Potency is 8.91 µM (active).

For `CCOc1ccc(NC(=O)c2ccc(CNc3c(NC4CCCCC4)c(=O)c3=O)cc2)cc1`, the activity change, negative = inhibition is 1.77% (inactive). As to `O=C(NCc1nnc(C(=O)Nc2ccc(C(F)(F)F)cc2Cl)o1)c1ccccc1`, the activity change, negative = inhibition is -7.13% (inactive). On the same count and under the same terms, for `CCCCNC(=O)Cn1c(SCc2cccc(C)c2)nc2ccncc21` the value was -22.6% (inactive).

As to `C=CC(C)(C)c1[nH]c2ccccc2c1C1=C(O)C(=O)C(c2c[nH]c3c(CC=C(C)C)cccc23)=C(O)C1=O`, the Potency was 25.1 µM (active). Turning to `Cc1ccccc1OCC(=O)NCC(=O)OCC(=O)c1ccc2c(c1)CCCC2`, the activity change, negative = inhibition is -3.79% (inactive).

Regarding `CCC(C(=O)NC1CCCCC1)n1c(SCc2ccc(F)cc2)nc2ccncc21` (centres undefined), the Potency was 4.47 µM (active). For the compound `CCc1ccc2[nH]c(=O)c(CN(Cc3ccccc3)Cc3nnnn3C(C)(C)C)cc2c1`, the activity change, negative = inhibition was -22.1% (inactive). Same read-out and setting: in the case of `COc1ccc(N=Cc2nc(-c3ccccc3)oc2OC(=O)c2ccccc2)cc1` it was -22% (inactive).

On to `O=C(CNC(=O)c1ccncc1)OC(C(=O)Nc1cc(C(F)(F)F)ccc1Cl)c1ccccc1` (centres undefined), for which the Potency was 25.1 µM (active). `N#Cc1nc(N)nc(N(c2ccccc2)c2ccccc2)n1`: the Potency was 3.55 µM (active) and 3.16 µM (active). Regarding `CC(C)(C)OC(=O)NCC(=O)NNC(=O)c1cc2ccccc2[nH]1`, the activity change, negative = inhibition was -2.11% (inactive).

For `CCNc1nc(C#N)nc(N2CCOCC2)n1`, the Potency was 10 µM (active).

For `O=C(COc1ccc(F)cc1)NCCc1nc2ccccc2[nH]1`, the Potency was 0.199 µM (active).
